gsp antag = qHTS for Antagonists of gsp, the Etiologic Mutation Responsible for Fibrous Dysplasia/McCune-Albright Syndrome: qHTS. gsp-mutant cells, cAMP HTRF, 30 min. Potency, µM (doses to about 76.9 µM), for the others: top-dose activity change, negative = inhibition, actives largely listed as inhibitors. 0.4% of 340,000 active. AID 624288, 2012; calls by dose curve; cell line not stated here;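 also: intracellular cAMP measured with PDE inhibitor Ro 20-1724 present during compound exposure; potency is read from the fitted curve at half-maximal effect; % is scaled to controls: 0 for no effect and ±100 for the full control effect; nearly all actives have a fitted effect of over 65% in size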
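Measurement of cellular cAMP by homogeneous time-resolved fluorescence following a 30 min compound exposure at 37C. The PDE inhibitor […] was present throughout; the assay buffer was DPBS with 0.05% BSA and 0.005% Tween 20.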
RXFP1 ag = qHTS Assay for Agonists of the Relaxin Receptor RXFP1 | Relaxin receptor 1 (Homo sapiens), Q9HBX9 | HEK293T-RXFP1 cAMP TR-FRET, 30 min; response scale: percent of porcine relaxin response, buffer zero | Potency, µM (doses to about 57.5 µM), for inactives: at the top dose activation, most hits filed as activators | 0.3% of 370,000 active | AID 2676, 2010; active = well fitted activation curve with a large enough effect; inconclusive = small, poorly fitted or top-dose-only effect; also: potency is read from the fitted curve at half-maximal effect; % is scaled to controls: 0 for no effect and ±100 for the full control effect; nearly all actives have a fitted effect of over 60% in size
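Agonist response is measured as cAMP accumulation in an RXFP1-transfected HEK293T line under PDE4 inhibition. Values are scaled between buffer-only and 29 nM porcine relaxin, and EC50s come from standard Hill equation fits.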
TSHR antagonist = Antagonists of the Thyroid Stimulating Hormone Receptor: HTS campaign; activity change, negative = inhibition, % at 11.5 µM; TSHR-expressing cells, TSH-stimulated cAMP HTRF, 2 h; active compounds read low; 0.2% of 330,000 active; AID 504810, 2011; Thyrotropin receptor (Homo sapiens), P16473;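 active = activity change below a set negative limit, meaning inhibition stronger than a set level, cut at about -70% in these data; inconclusive = activity change between two set negative limits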; also: % is scaled to controls: 0 for no effect and ±100 for the full control effect
Target sequence (P16473 whole entry, looked up): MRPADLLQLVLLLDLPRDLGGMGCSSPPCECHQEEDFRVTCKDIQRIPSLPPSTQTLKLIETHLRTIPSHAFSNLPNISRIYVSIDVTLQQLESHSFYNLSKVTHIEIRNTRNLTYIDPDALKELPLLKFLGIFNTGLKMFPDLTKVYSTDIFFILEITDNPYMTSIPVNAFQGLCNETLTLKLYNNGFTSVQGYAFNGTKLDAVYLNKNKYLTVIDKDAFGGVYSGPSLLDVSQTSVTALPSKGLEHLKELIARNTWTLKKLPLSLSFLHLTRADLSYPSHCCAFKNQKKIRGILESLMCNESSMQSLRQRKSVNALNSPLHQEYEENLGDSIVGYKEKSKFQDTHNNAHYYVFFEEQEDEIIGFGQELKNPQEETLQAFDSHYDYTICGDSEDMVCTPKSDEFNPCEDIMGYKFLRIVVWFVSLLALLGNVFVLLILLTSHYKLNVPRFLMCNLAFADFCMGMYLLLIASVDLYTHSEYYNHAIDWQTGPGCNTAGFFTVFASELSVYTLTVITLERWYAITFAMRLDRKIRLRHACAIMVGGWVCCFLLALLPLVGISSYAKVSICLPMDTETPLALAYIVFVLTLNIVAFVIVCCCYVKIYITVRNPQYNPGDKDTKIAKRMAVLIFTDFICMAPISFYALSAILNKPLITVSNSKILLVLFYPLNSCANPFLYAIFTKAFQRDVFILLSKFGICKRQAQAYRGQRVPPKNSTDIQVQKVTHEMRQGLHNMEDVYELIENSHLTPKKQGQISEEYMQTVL
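Inhibition of cAMP made by TSHR-expressing cells under TSH stimulation (4nM final, EC80; 2 h, 37 deg C) is quantified with a one-step lysis HTRF kit, anti-cAMP cryptate versus cAMP-d2.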
gsp agonist = qHTS for Agonist of gsp, the Etiologic Mutation Responsible for Fibrous Dysplasia/McCune-Albright Syndrome: qHTS. Potency, µM (top dose mostly 76.9 µM), for inactives: top-dose activation (cAMP increase), usual class: activators. gsp mutant cells, cAMP HTRF, 30 min. 0.13% of 340,000 active. AID 624287, 2012; active = well fitted activation curve with a large enough effect; inconclusive = small, poorly fitted or top-dose-only effect, or another doubt; inactive = no such curve, though single readings can be large or run the other way; cell line not stated here;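 also: phosphodiesterase inhibitor Ro 20-1724 added with compounds to block cAMP breakdown; potency is read from the fitted curve at half-maximal effect; nearly all actives have a fitted effect of over 60% in size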
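Cells in DMEM/10% FBS with G418 were pretreated with compounds in DMSO plus […] (300 uM stock) for 30 min at 37C. cAMP was measured by HTRF (cAMP-d2 plus anti-cAMP antibody-K) after 30 min at room temperature.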
RXFP1 antag = qHTS Assay for Antagonists of the Relaxin Receptor RXFP1 | Relaxin receptor 1 (Homo sapiens), Q9HBX9 | HEK293-RXFP1, relaxin-stimulated cAMP HTRF, 30 min; active compounds read low | activity change, negative = inhibition, % at 57.5 µM | 0.59% of 350,000 active | AID 1259400, 2018;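 active = activity change of -60% or lower, but not beyond a set lower limit; inconclusive = change between -60% and -40%, or beyond the set limit; inactive = change above -40%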; also: % is scaled to controls: 0 for no effect and ±100 for the full control effect
The depositor's hits bear a star; ? = inconclusive; / = not tested or not shown; [ ] = dose if it differs, or a comment. Only some compounds are listed: those with a hit (about 1% of all), similar ones and a draw of the others.

SMILES	gsp antag	RXFP1 ag	TSHR antagonist	gsp agonist	RXFP1 antag
O=C(Cn1nc(-c2ccccc2)nc(Cc2ccccc2)c1=O)Nc1ccc(Cl)cc1	/	1%	/	/	6
CCOc1ccc(Cn2nnc(C(=O)NCc3ccc(OC)cc3)c2N)cc1	-23%	32µM*	1	-38%	/
O=C(CNC(=O)c1ccccc1Br)N/N=C\c1cc([N+](=O)[O-])cc(Br)c1O	-5%	-4%	-3	0%	-67*
CC(C)(C)c1ccc(C(=O)CC(Sc2ccc(Cl)cc2)C(=O)O)cc1 (stereo not drawn)	-31%	0%	-43	-23%	-96*
CCOCCCNC(=O)C(=O)Nc1c2c(nn1-c1ccccc1)CSC2	/	0%	/	/	-21
O=C(NCCCN1CCN(c2ccccc2)CC1)c1nnc(Cc2ccc(F)cc2)o1	/	0%	/	/	-7
CC[n+]1ccccc1/C=C/c1ccc(N(C)C)cc1	?	0%	-43	?	-19
COc1cccc(/C=N/NC(=O)CSc2cccc3cccnc23)c1	2%	11%	-4	16%	0
CC(C)OC(=O)C(C(=O)C(F)(F)F)c1cc(NS(=O)(=O)c2ccc3ccccc3c2)c2ccccc2c1O (stereo not drawn)	-11%	1%	-1	-26%	-85*
O=C(Nc1ccc(F)c(F)c1)c1ccc(=O)n(Cc2ccc(F)cc2)c1	/	-1%	/	/	/
CCOP(=O)(Cc1ccc(C(C)(C)CC(C)=O)o1)OCC	-2%	0%	-82*	6%	7
CCN(CC)CC(=O)Nc1c(C)cccc1C(=O)OC	/	/	/	/	3
Cc1ccc(-n2nnnc2CNC(=O)C(C)C)cc1C	/	3%	/	/	-8
O=C(Cn1c2c(c(=O)n3ncnc13)CCC2)N/N=C/c1ccc(Cl)cc1	-4%	0%	2	7%	4
COc1cccc(OCc2cc(=O)n3c(-c4ccccc4)csc3n2)c1	/	?	/	/	0
Clc1ccc(-c2noc3ncnc(N4CCCCC4)c23)cc1	/	0%	/	/	/
O=C(CCCN1CCN(c2ccc(F)cc2)CC1)NC1c2ccccc2CSc2ccccc21 (stereo not drawn)	/	/	/	/	-27
O=C(NCCOC(=O)c1ccc(S(=O)(=O)N2CCOCC2)cc1)c1cccnc1	5%	23%	14	28µM*	9
Cc1cccc(Nc2nc3c(s2)CCCC3)c1	-7%	7%	0	-21%	-22
NNC(=O)CSc1nc(-c2ccccc2)nc2c1CCCC2	-6%	0%	-17	12%	-69*
CCCCNc1cnn(-c2ccccc2)c(=O)c1Cl	8%	4%	10	-1%[15.4 µM]	-2
COC(=O)CSc1nc2sccc2c(=O)n1-c1ccccc1	6%	2%	-6	-3%[15.4 µM]	-4
O=C(CSc1nc(-c2ccc(F)cc2)[nH]c1-c1ccc(F)cc1)Nc1ccc2c(c1)OCO2	/	2%	/	/	-60*
CN1CC(=O)NC1=N	/	/	/	/	3
Cc1ccc(S(=O)(=O)c2cn(CC(=O)Nc3ccc4c(c3)OCO4)c3ccc(C)cc3c2=O)cc1	/	0%	/	/	/
SMILES	gsp antag	RXFP1 ag	TSHR antagonist	gsp agonist	RXFP1 antag
O=C(Cn1c(SCCOc2ccccc2Cl)nc2ccccc21)N1CCOCC1	/	-3%	/	/	/
O=C(CSc1nccn1Cc1ccc(F)cc1)Nc1ccc2c(c1)OCO2	/	3%	/	/	0
COc1ccc(CCn2c(=N)c(C(=O)NCC3CCCO3)cc3c(=O)n4cccc(C)c4nc32)cc1 (stereo not drawn)	5%	18µM*	-10	?	-1
CCOC(=O)c1sc(NC(=O)c2ccc(Br)o2)cc1C	-10%	-1%	3	7%	-63*
Fc1cc(F)c(C2SCCN2C(=S)Nc2cccc(C(F)(F)F)c2)c(F)c1 (stereo not drawn)	3%	0%	-72*	9%[15.4 µM]	-15
Cc1cc(C)nc(NS(=O)(=O)c2ccc(NC(=O)COc3ccc(C(C)(C)C)cc3)cc2)n1	/	0%	/	/	-86*
CCc1ccc(CNC(=O)CCCn2nc(C)n3ccnc3c2=O)cc1	7%	?	13	16µM*	-6
NC(=O)C1CCN(c2nc(-c3ccc([N+](=O)[O-])cc3)cs2)CC1	/	/	29	/	/
CCOc1ncccc1C(=O)OCC(=O)N1CCN(S(=O)(=O)c2ccc(Cl)cc2)CC1	-24%	2%	7	7.9µM*	-11
Cc1ccccc1OCC(O)CNC1CCC(NCC(O)COc2ccccc2C)CC1 (stereo not drawn)	-7%	0%	5	0%	-101*
O=C(COc1ccccc1[N+](=O)[O-])OCCCOC(=O)COc1ccccc1[N+](=O)[O-]	-1%	-1%	-5	?	-4
O=[n+]1c2c(n([O-])c3cc(F)c(N4CCCC4)cc31)CCC2	40µM*	/	/	21%	-3
O=C(CN1C(=O)c2ccccc2S1(=O)=O)NCCSCc1cccc(Cl)c1	-4%	2%	-96*	-5%[15.4 µM]	-3
Cc1ccc(CNC(=O)c2ccc3c(=O)n(CCCN4CCCC4=O)c(=S)[nH]c3c2)cc1	2%	2%	14	?	-1
Cc1ccccc1OCCCCn1nnc2sc3c(c2c1=O)CCC(C)C3 (stereo not drawn)	/	1%	/	/	0
CCc1ccc(C2c3c(-c4ccccc4O)n[nH]c3C(=O)N2Cc2ccncc2)cc1 (stereo not drawn)	/	-1%	/	/	-83*
Cc1nn(S(=O)(=O)c2cccs2)c(C)c1Sc1ccc([N+](=O)[O-])cc1	25µM*	3%	-16	-4%	-5
O=C(NC1CCCCC1)c1ccc(CNc2nc(=S)[nH]c3ccccc23)cc1	-15%	0%	6	6%[15.4 µM]	-81*
CCC(CC)C(=O)Nc1cccc(-c2nc3ccccc3s2)c1	/	15%	/	/	/
CN(C)CC(CCC(CN(C)C)C(=O)c1ccccc1)C(=O)c1ccccc1 (stereo not drawn)	27%	1%	-21	-1%[15.4 µM]	-76*
CCSc1nnc(NC(=O)c2nc(S(=O)(=O)Cc3ccc(F)cc3)ncc2Cl)s1	40µM*	-1%	-40	-15%[15.4 µM]	?
CC(C)(C)c1cc(=O)[nH]c(SCc2ccccc2Cl)n1	6%	0%	4	-9%[15.4 µM]	-74*
COc1cccc(CNC(=O)CCCn2nc(C)c3sc4ccccc4c3c2=O)c1	/	?	/	/	-10
Cc1cccc(NC(=O)c2ccccc2O)c1C	-19%	1%	22	-5%	5

From PubChem
